Test results reported in PubChem BioAssay (NCI).
“And” between values parts separate entries of the source, which are not always exact repeats. Equal entries are not always repeated. About 83,000 compounds went through this panel and 20% of them were active in at least one assay; those are over-represented in the sample as a whole.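 Assay: single dose, 48 h. Readout: percent growth (0 = no net growth; negative = cell death). Active: <10.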 The source made the active and inactive calls.

test system: MCF7 breast; assay: NCI-60 one-dose screen, 48 h (100 = growth as untreated, 0 = no growth, -100 = all killed); details: 10 µM unless noted

Row | Structure (SMILES) | growth
1 | COc1ccc(C2c3cc4c(c(OC)c3CC3OCC(=O)C32)OCO4)cc1OC (stereo not given) | 6.05% [100 µM] (active) and -81% [100 µM] (active)
2 | O[C@H]1[C@H](O)[C@@H](Cn2nnc(-c3ccccc3)c2-c2ccccc2)OCO[C@@H]1Cn1nnc(-c2ccccc2)c1-c1ccccc1 | -62.6% [100 µM] (active)
3 | Cc1ccc(/C=N/Nc2ccccn2)s1 | 13.4% [100 µM] (inactive) and 0.177% [100 µM] (active)
4 | COC(=O)C(=O)C(C(=O)C(=O)Nc1nc2ccc(C)cc2s1)c1nc2ccc([N+](=O)[O-])cc2[nH]c1=O (stereo not given) | 60.3% [100 µM] (inactive) and 57.7% [100 µM] (inactive)
5 | CCC/C(Cl)=N/OC(=O)Nc1cccc(F)c1 | -73.4% [100 µM] (active) and -100% [100 µM] (active)
